Experimental data: PubChem BioAssay
Activity calls are given as the source filed them.

Tests used:
Albumin (Bos taurus) = Albumin (Bos taurus) (UniProt P02769); assay: compounds binding labelled BSA control protein – biochemical, small-molecule microarray, Alexa647 label, 635/667 nm fluorescence, artefact control for SMM control protein annotation, profiling panel (AID 1118); settings: BSA-A647 binding, fluorescence 635 nm, higher = more signal;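 note: score merges 667 nm emission intensity and signal-to-noise per printed compound spot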
Albumin (Bos taurus), sequence (P02769 whole entry, looked up): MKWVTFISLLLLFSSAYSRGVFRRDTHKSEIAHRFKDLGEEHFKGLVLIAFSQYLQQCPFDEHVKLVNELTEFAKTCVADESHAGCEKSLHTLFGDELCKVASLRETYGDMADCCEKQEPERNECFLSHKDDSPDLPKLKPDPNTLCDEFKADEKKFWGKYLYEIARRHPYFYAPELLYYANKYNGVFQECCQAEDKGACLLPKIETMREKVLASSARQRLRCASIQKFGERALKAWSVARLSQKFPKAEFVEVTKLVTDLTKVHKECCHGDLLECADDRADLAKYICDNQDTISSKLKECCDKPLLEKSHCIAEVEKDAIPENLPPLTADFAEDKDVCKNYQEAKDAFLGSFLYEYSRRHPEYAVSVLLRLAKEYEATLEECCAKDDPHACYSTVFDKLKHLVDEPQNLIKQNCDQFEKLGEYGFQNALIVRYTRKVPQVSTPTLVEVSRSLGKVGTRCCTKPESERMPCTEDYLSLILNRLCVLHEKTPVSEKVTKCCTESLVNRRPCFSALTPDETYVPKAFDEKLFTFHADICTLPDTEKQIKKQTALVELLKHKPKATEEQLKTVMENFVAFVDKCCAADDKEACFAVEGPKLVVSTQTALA

[1] = probe aXIP binding to arrayed compounds – biochemical, NeuroSMM set, 635/667 nm fluorescence, primary screen (AID 1119); settings: small-molecule microarray, higher = more signal, called active from +8 up or from −8 down;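 note: probe is the protein aXip251-270 applied at 1 µg/mL to compound-printed slides; binding of probe to printed compounds measured as 667 nm fluorescence plus signal to noise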
[2] = probe aNOTCH3 binding on compound microarray – biochemical, small-molecule microarray, 635/667 nm fluorescence, primary screen (AID 1120); settings: higher = more signal;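 note: probe is a biotin-tagged antibody raised against NOTCH3 rather than NOTCH3 protein; score merges spot fluorescence near 667 nm with spot signal to noise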
[3] = probe aNOTCH2 binding on compound microarray – biochemical, small-molecule microarray, 635/667 nm fluorescence, primary screen (AID 1121); settings: higher = more signal;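 note: score merges feature fluorescence read at 667 nm with its signal to noise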
[4] = molecular target: Carbonic anhydrase 2 (Homo sapiens) (UniProt P00918); assay: compounds binding carbonic anhydrase 2 – biochemical, small-molecule microarray, Alexa647-labelled CAII, profiling panel (AID 1122); settings: CAII-A647 binding fluorescence, higher = more signal
[5] = COS7 lysate on small-molecule microarray, probe aHis, 635 nm (AID 1123); settings: COS7 cell lysate, fluorescence, higher = more signal;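 note: z-score combines 667nm fluorescence intensity with signal-to-noise per printed compound spot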
[6] = probe aLAP1 signal on lysate-treated microarray – cell lysate, small-molecule microarray, COS7 lysate, primary screen (AID 1124); settings: probe aLAP1, fluorescence, higher = more signal;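 note: lysate comes from COS7 cells expressing LAP1 and is applied at 0.3 µg/mL; score merges spot fluorescence near 667 nm with signal-to-noise over triplicate slides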
Sam68 (KHDRBS1) = assay: compounds binding KHDRBS1 protein – biochemical, small-molecule microarray, 635 nm fluorescence, primary screen (AID 1125); settings: higher = more signal;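 note: score merges 667 nm channel intensity with signal to noise over triplicate slides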
[7] = system: Chordin-like protein 2 (CHRDL2); assay: compounds binding chordin-like 2 – biochemical, small-molecule microarray, 635 nm fluorescence, primary screen (AID 1126); settings: fluorescence 635 nm, higher = more signal;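 note: printed compound slides probed with Chrdl2 protein at 4 µg/mL for 1 h at 4 C; score merges 667 nm emission intensity with signal to noise over three replicate slides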
[8] = molecular target: Concanavalin-A (Canavalia ensiformis) (UniProt P02866); assay: compounds binding concanavalin A lectin – biochemical, small-molecule microarray, Alexa647 label, 635 nm, artefact control for SMM control protein annotation, primary screen (AID 1127); settings: ConA-A647 binding fluorescence, higher = more signal;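 note: z combines 667 nm emission intensity with signal-to-noise across three replicate slides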
Concanavalin-A (Canavalia ensiformis), sequence (P02866 whole entry, looked up): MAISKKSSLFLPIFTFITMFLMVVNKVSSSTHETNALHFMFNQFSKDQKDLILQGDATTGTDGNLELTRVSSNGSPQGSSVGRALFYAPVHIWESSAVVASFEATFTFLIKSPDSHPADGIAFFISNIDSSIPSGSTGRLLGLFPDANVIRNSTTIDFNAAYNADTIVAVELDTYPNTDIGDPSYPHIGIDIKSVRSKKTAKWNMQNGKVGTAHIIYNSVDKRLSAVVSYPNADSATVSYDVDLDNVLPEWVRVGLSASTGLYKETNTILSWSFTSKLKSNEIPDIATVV

Compound	composite z-score (Albumin (Bos taurus))	composite Z-score [1]	composite z-score [2]	composite z-score [3]	composite z-score [4]	composite z-score [5]	composite z-score [6]	composite z-score (Sam68 (KHDRBS1))	composite z-score [7]	composite z-score [8]
C=C(COC)/C(=C/C[C@H](OC(=O)c1ccncc1)c1ccc(CO)o1)c1cc(C(=O)OC)ccc1OC	0.439	0.515 (inactive)	0.0222	-0.0255	0.554	1.17	0.347	1.15	0.79	0.889
CC(C)NC(=O)[C@@]1(c2ccc([N+](=O)[O-])cc2)CC(=O)N(CC23CC4CC(CC(C4)C2)C3)[C@@H]1c1ccc(CO)cc1I	-0.0212	0.567 (inactive)	0.299	0.23	0.241	0.997	1.04	1.27	0.111	0.93
CO[C@H]1O[C@H](CO)[C@@H](OC(=O)Nc2ccc(C#N)cc2)[C@H](OC(=O)c2cc3ccccc3[nH]2)[C@H]1OC(=O)c1cc2ccccc2[nH]1	0.904	1.79 (inactive)	0.078	-0.0211	0.627	2.41	1.5	1.31	0.451	1.13
CC(CCN1CCc2nc(-c3ccccc3)c(-c3ccccc3)cc2C1)=NOC[C@@H](C)[C@H](OCc1ccccc1)C(C)C	0.474	-0.193 (inactive)	0.0375	-0.177	-0.0642	0.271	-0.2	-1.19	-1.11	-0.198
CCCNC(=O)OC[C@H]1O[C@H](CCON=C[C@@H](OC)[C@H](C)C=CCC(=O)OC)C=C[C@@H]1Oc1ccc(OC)cc1	-1.05	-0.431 (inactive)	0.142	-0.192	0.0769	0.438	0.325	0.693	1.16	-1.26
CC[C@@H](c1ccccc1)n1c(=O)n2n(c1=O)[C@H]1[C@H](O)[C@@H]3O[C@@H]3C(=NOCC=C(C)CCC=C(C)C)[C@H]1CC2	-0.258	-0.183 (inactive)	0.192	-0.084	0.406	0.689	-0.194	1.29	0.552	0.548
CC(CCN1CCc2nc(-c3ccccc3)c(-c3ccccc3)cc2C1)=NO[C@H](C)c1cn([C@@H]2COC[C@H]2O)nn1	0.156	-0.0135 (inactive)	0.0864	-0.117	-0.089	0.507	0.222	1.31	0.0957	-0.411
CN(C)c1ccc(C(O)C2C=CC3C(=O)N(c4ccccc4)C(=O)C3N2Nc2ccccc2F)cc1 (stereo not given)	0.62	-0.122 (inactive)	0.134	0.0605	0.522	1.11	-0.301	0.87	-0.371	0.676
Cc1cc(C)c(-c2cc([C@H](C)ON=C3[C@H]4CCn5c(=O)n(-c6ccccc6)c(=O)n5[C@H]4[C@H](O)[C@@H]4O[C@H]34)on2)c(C)c1	0.652	-0.853 (inactive)	0.125	-0.205	0.311	0.486	0.0647	0.416	0.231	0.706
COc1cccc([C@@H]2Oc3ccc(Br)cc3C(=O)[C@H]2O)c1	0.705	0.38 (inactive)	-0.0111	-0.084	0.439	0.599	0.214	0.26	0.432	1.11
COc1ccc(COC(=O)NN=C2C[C@@H](O)[C@@H](O)[C@@H]3[C@@H]4C(=O)N(Cc5ccc6c(c5)OCO6)C(=O)[C@@H]4CC[C@@H]23)cc1	-0.152	-0.463 (inactive)	0.218	0.015	-0.244	0.115	0.616	-0.395	-0.54	-1.3
CC(=O)OC[C@H]1O[C@@H](ON=C(C)CCN2CCc3nc(-c4ccccc4)c(-c4ccccc4)cc3C2)[C@H](OC(C)=O)[C@@H](OC(C)=O)[C@@H]1OC(C)=O	0.507	-0.0295 (inactive)	0.12	-0.156	0.16	0.614	0.717	1.3	0.346	0.878
CCCC[C@@H]1C[C@H]1[C@@H](NS(=O)(=O)c1cccc2cccnc12)c1ccc(-c2ccccc2)cc1	0.41	-0.325 (inactive)	0.106	-0.0817	0.529	0.92	-0.222	-0.0217	-1	0.119
CC(C)C[C@@H]1NC(=O)[C@H]2C[C@@H](C(=O)NCCCCCCN(C)C)[C@@H](c3cccc(OCCO)c3)N2C1=O	-0.615	2.07 (inactive)	0.16	-0.153	0.557	2.81	1.44	1.31	1.47	1.09
COc1ccc(O[C@H]2C=C[C@@H](c3ccccc3)O[C@@H]2COC(=O)CCC(C)=NO[C@H](C)c2cn([C@@H]3COC[C@H]3O)nn2)cc1	0.454	0.362 (inactive)	-0.015	-0.211	-0.106	-0.208	0.263	0.771	0.656	0.427
C#CCCCON=C1C[C@@H](O)[C@@H](O)[C@@H]2[C@@H]3C(=O)N(c4cccc(Oc5ccccc5)c4)C(=O)[C@@H]3CC[C@@H]12	0.487	0.154 (inactive)	-0.0311	-0.244	0.256	1.77	-0.164	1.32	-0.0255	0.884
CC(=O)OC[C@H]1O[C@H](CCON=C[C@@H](C)[C@H](OCc2ccccc2)C(C)C)C=C[C@@H]1OC(C)=O	0.0841	-0.313 (inactive)	0.214	-0.0716	-0.249	-0.039	0.148	0.997	0.755	0.0066
O=C(NN=C1C[C@@H](O)[C@@H](O)[C@@H]2[C@@H]3C(=O)N(c4ccc(F)cc4F)C(=O)[C@@H]3CC[C@@H]12)OCc1ccccc1	0.458	-0.662 (inactive)	0.0952	-0.123	0.129	0.229	0.3	0.661	0.272	0.247
C/C=C\[C@@H](NCc1ccccc1Br)[C@@H](O)Cc1ccccc1	0.099	0.168 (inactive)	-0.221	-0.13	-0.263	-0.103	-0.0543	-0.636	-1.02	-0.342
Cc1cc2c(c(=O)o1)[C@H](O)[C@H]1O[C@H]1C2=O	-1.02	-0.18 (inactive)	0.255	-0.0076	0.0024	-0.682	-0.106	-0.333	0.26	-0.0383
CCCCCCc1nc(CCCc2cc3c(c(CCCCCC)n2)[Si](C(C)C)(C(C)C)O[C@H]3c2ccccc2)cc2c1[Si](C(C)C)(C(C)C)O[C@H]2c1ccccc1	-0.27	0.248 (inactive)	-0.0284	-0.14	-0.156	-0.0088	-0.0919	-0.14	-0.0538	0.314
CCc1cc2c(nc1CC)CCN(CCC(C)=NO[C@@H](C)c1cc(-c3c(C)cc(C)cc3C)no1)C2	0.417	-0.128 (inactive)	-0.146	-0.0649	-0.195	0.778	-0.126	0.353	-0.121	0.765
COc1ccc([Si](C)(C)[C@H]2[C@H](CCO)O[C@@]3(C(=O)N(Cc4cccc(NC(=O)[C@H](C)O)c4)c4ccccc43)[C@@H]2C)cc1	0.564	1.49 (inactive)	0.0306	-0.13	0.395	1.55	0.335	1.27	0.189	1.11
O=C1[C@H]2[C@H]3[C@H](O)[C@H](O)CC(=NOC[C@@H](O)COCc4ccco4)[C@H]3CC[C@H]2C(=O)N1Cc1ccc2c(c1)OCO2	-0.244	-0.377 (inactive)	-0.29	-0.17	-0.441	-0.385	0.311	0.0595	1.49	-1.26
COC(=O)[C@@H]1CC[C@H](C)[C@@H](c2ccc(C)cc2)N1C(=O)c1ccc(C=NOC(C)CN2CCCCc3nc(C)c(C)cc32)cc1 (stereo not given in full)	0.594	-0.317 (inactive)	0.0916	-0.0707	-0.0862	0.125	0.388	0.0689	0.62	0.951
Cn1cccc1C(O)C1C=CC2C(=O)NC(=O)C2N1Nc1ccccn1 (stereo not given)	0.809	0.0019 (inactive)	-0.0166	-0.171	0.914	-0.318	0.503	-1.45	0.148	-0.0954
CCCC[C@@H](O)C1=C(C)C[C@H]2C(=O)N(Cc3ccccc3)C(=O)[C@H]2[C@H]1CO	0.0852	-0.041 (inactive)	-0.0175	-0.133	-0.215	-0.377	0.0292	0.241	0.538	0.321
O=C1[C@H]2[C@H]3[C@H](O)[C@H](O)CC(=NOC[C@@H](O)COCc4ccco4)[C@H]3CC[C@H]2C(=O)N1c1cccc(Oc2ccccc2)c1	0.355	-0.705 (inactive)	-0.304	-0.133	0.364	-0.607	0.137	-0.572	-0.573	-0.785
